Compound activity from PubChem BioAssay.
S1P4 antagonist – S1P4 receptor antagonists, primary screen, cell-based; S1P4-expressing cells, antagonist mode, reporter read-out; inhibition, % at 4.98 µM; 0.26% of 220,000 active; AID 1510, 2009; in the data active means inhibition above about 29%;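 further: 0% = wells stimulated with agonist and 100% = vehicle wells without agonist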
S1P3 antag – S1P3 receptor antagonists, primary screen, cell-based. Sphingosine 1-phosphate receptor 3 (Homo sapiens), Q99500. CHO S1P3 NFAT-BLA reporter, FRET fluorescence, antagonist mode. inhibition, % at 4.98 µM. 0.27% of 170,000 active. AID 485, 2006;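 active means inhibition above the plate cutoff, the mean inhibition of test wells on that plate plus 3 SD, cut at about 28% in these data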;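 further: cells challenged with S1P at its EC80 of 0.8 µM; blue over green emission ratio from cleaved BLA substrate after 4 h stimulation; 0% = S1P-stimulated wells and 100% = unstimulated DMSO-only wells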
Target sequence (Q99500 whole entry, looked up): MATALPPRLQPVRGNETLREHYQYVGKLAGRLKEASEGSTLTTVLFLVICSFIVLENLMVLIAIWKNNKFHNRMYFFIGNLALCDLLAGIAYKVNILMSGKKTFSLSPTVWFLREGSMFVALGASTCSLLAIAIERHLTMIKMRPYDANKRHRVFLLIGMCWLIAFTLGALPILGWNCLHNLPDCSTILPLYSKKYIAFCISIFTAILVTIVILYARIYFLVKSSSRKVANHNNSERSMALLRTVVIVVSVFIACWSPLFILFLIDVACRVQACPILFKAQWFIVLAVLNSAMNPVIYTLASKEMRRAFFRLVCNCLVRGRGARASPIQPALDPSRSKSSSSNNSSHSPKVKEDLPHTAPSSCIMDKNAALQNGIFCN
Hsp70 activator – Hsp70 transcriptional activators, primary screen, cell-based, HeLa, Hsp70 promoter luciferase, luminescence, 10 µM. HeLa Hsp70 promoter luciferase reporter; scaled: vehicle 0, proteasome-inhibitor control 100%. activation, % at 10 µM. 0.04% of 200,000 active. AID 1203, 2008;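 active means activation above the mean across all tested compounds plus 3 SD, cutoff set per campaign, cut at about 5.5% in these data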;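 further: 100% = MG132 at 30 µM as the positive control and 0% = DMSO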
S1P4 agonist – S1P4 receptor agonists, primary screen, cell-based; S1P4-expressing cell line, agonist reporter assay; activation, % at 4.98 µM; 0.35% of 220,000 active; in the data active means activation above about 11%;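 further: 0% = DMSO vehicle and 100% = reference agonist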
INS promoter inh – inhibitors of insulin promoter-driven GFP, primary screen, imaging, TRM-6 cells (human fetal islet line), eGFP reporter, cell count; 0.9% of 130,000 active; reporter expression induced with tamoxifen; inhibition, % at 2 µM; AID 1273, 2008;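 active means inhibition above the mean plus 3 SD, with well images judged a real hit on visual review, cut at about 60% in these data, passing the limit was not always enough; inconclusive means inhibition over the cutoff but images rejected on review; inactive means inhibition not above the cutoff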
Insulin prom up – insulin promoter activators in MIN6 cells, imaging, high-content screening, mouse beta cells; MIN6 insulin promoter-GFP reporter; active compounds read high; z-score at 5 µM; 0.3% of 190,000 active;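 active means z-score above 3 at 5 µM with at least 500 cells counted in the well; inconclusive means wells under 500 cells, flagged as cytotoxic or low count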
The depositor's hits bear a star; i = inactive; u = inconclusive; x = no result shown. Only some compounds are listed: those with a hit (about 1.5% of all), similar ones and a draw of the others.

SMILES | S1P4 antagonist | S1P3 antag | Hsp70 activator | S1P4 agonist | INS promoter inh | Insulin prom up
O=C1c2ccccc2-c2c1cccc2C(=O)N1CCN(C(=O)c2ccco2)CC1 | -22 | x | 0 | 0 | -70 | -0.38
COc1ccc(S(=O)(=O)Nc2cc(C)ccn2)cc1OC | -6 | 115* | 0 | 0 | 33 | -0.42
CCCc1nn(C)c(C(=O)Nc2cccc(Cl)c2)c1Cl | -16 | 15 | 0 | 1 | x | 0.06
CCN(C(=O)CSc1nnc(-c2cccs2)o1)C1CCS(=O)(=O)C1 (stereo not given) | 12 | -10 | 0 | 1 | -133 | -0.69
CC(C)(C)c1ccc(C(=O)NCc2cccnc2)cc1 | -3 | 75* | 0 | -1 | x | -0.41
O=C(CCCOc1ccccc1)Nc1cccc([N+](=O)[O-])c1 | -16 | -7 | 0 | 1 | 77* | -0.8
COc1cccc(CN(Cc2ccco2)C(c2ccc(F)cc2)c2nnnn2C(C)(C)C)c1 (stereo not given) | -5 | 64* | 0 | 1 | -92 | -0.46
O=C(NC(Cc1ccc2c(c1)OCO2)C(=O)N1CCCC1C(=O)O)c1ccccc1 (stereo not given) | -9 | -6 | 0 | 1 | 87* | 1.4
CC1CC(C)CN(S(=O)(=O)c2ccc(C(C)(C)C)cc2)C1 (stereo not given) | 0 | -3 | 0 | -1 | x | -0.42
O=C(CSc1nnnn1C1CC2CCC1C2)Nc1ccnc2ccccc12 (stereo not given) | -22 | 64* | 0 | 0 | 37 | -1.6
Cc1ccc(-c2cccc(CN3CCN(C4CCN(C(C)C)CC4)C(CCO)C3)c2)o1 (stereo not given) | -12 | -12 | 0 | -1 | x | 1.8
COc1ccc(S(=O)(=O)n2nc(-c3cc(OC)c(OC)c(OC)c3)cc2N)cc1OC | 1 | 2 | 0 | -1 | x | -1.9
CCOc1c(C)cc(-c2ncccc2O)cc1C | -5 | -9 | 0 | 3 | 82* | -0.62
O=c1cc2oc3cc(O)c(O)cc3c(-c3ccccc3O)c-2cc1O | 12 | -2 | x | -1 | x | 15*
Cc1cc(C(F)(F)F)nc(SCc2ccc(C(=O)O)o2)n1 | 10 | -48 | 0 | 0 | 73* | 0.06
O=C(Nc1ccc2c(c1)OCCO2)N1CCOCC1 | -8 | -2 | 0 | 1 | 78* | 1.2
CC1=C(C(N)=O)C(c2ccccc2)n2nc(-c3ccncc3)nc2N1 (stereo not given) | -10 | -16 | 0 | 0 | -6 | 0.15
O=C(Cn1cnc2ccccc2c1=O)Nc1ccc2c(c1)OCO2 | 0 | -7 | 0 | -1 | -5 | 0.59
O=C(Cc1ccccc1)Nc1ccc(NC(=O)c2cccs2)cc1Cl | 10 | 10 | 0 | 0 | x | 0.02
CC(C)c1nnc(NC(=O)c2cccs2)s1 | -19 | -16 | 0 | 2 | x | 0
COc1ccc(S(=O)(=O)c2nnn(-c3ccccc3Cl)c2N)cc1 | -14 | -8 | 0 | 0 | 73* | -0.56
Cc1ccnc2nc(C(=O)Nc3ccc(S(=O)(=O)N4CCCC4)cc3)nn12 | 4 | -5 | x | 1 | x | 0.34
CC1CN(c2cc(-c3ccccc3)c3ccccc3n2)CC(C)O1 (stereo not given) | -3 | x | 0 | 0 | -64 | 0.05
COC(=O)c1cc2c(=O)n3ccccc3nc2n(C(C)C)c1=N | -28 | 1 | 0 | 12* | 12 | x
Cc1cc(NC(=O)/C(C#N)=C/c2ccc(-c3cccc(C(F)(F)F)c3)o2)n(-c2ccccc2)n1 | -9 | -10 | 0 | 0 | x | -0.19
SMILES | S1P4 antagonist | S1P3 antag | Hsp70 activator | S1P4 agonist | INS promoter inh | Insulin prom up
COc1cc(NC(=O)CN(C)Cc2ccc(OC(F)F)cc2)c(C)cc1[N+](=O)[O-] | -11 | 17 | 0 | 0 | x | -4.5
CCNc1nc(NC(C)C)nc(N(n2cnnc2)S(=O)(=O)c2ccc(C)cc2)n1 | -17 | -6 | 0 | -1 | 37 | -0.01
CCc1c(C)[nH]c2ccc(C)cc2c1=O | -4 | 2 | 0 | 0 | 77* | 0.1
Cn1c(=O)c2c(nc(NCc3ccccc3)n2Cc2ccc(F)cc2)n(C)c1=O | -14 | 15 | 0 | 0 | x | -1.3
Cc1ccnc2nc(C(=O)OCC(=O)NCCc3ccccc3)nn12 | -6 | -10 | 0 | 0 | 73* | -0.55
CCCN1CCCc2ccccc21 | 3 | x | 0 | -1 | -26 | 0.94
COc1ccc(-c2cc(C(=O)Nc3c(C)nn(Cc4ccccc4)c3C)no2)cc1 | -2 | x | 0 | -2 | 37 | -0.29
O=C(CCCn1c(=S)[nH]c2ccccc2c1=O)NC1CCCC1 | 18 | 60* | 0 | 1 | x | -0.94
CN(c1ccccc1)S(=O)(=O)c1cccc(NC(=O)c2ccc3ncsc3c2)c1 | -15 | 12 | x | -1 | x | 0.14
Cc1snc(S(=O)(=O)/C(C#N)=N/Nc2ccc(C(F)(F)F)cc2)c1C#N | -8 | x | 0 | 0 | 71* | -0.12
Cc1cccc(NC(=O)/C=C/c2ccc([N+](=O)[O-])s2)c1 | -5 | 15 | 0 | 1 | x | x
CNC(=O)CSCc1c(F)cccc1Cl | 1 | x | 0 | -1 | u | x
c1ccc(CCN=C2CCCc3c2[nH]c2ccccc32)cc1 | -12 | 3 | x | 0 | x | 0.18
COc1cc([N+](=O)[O-])ccc1-c1ccc(/C=N/NC(N)=O)o1 | -1 | 7 | x | 2 | x | 3.3*
CC(=O)Nc1ccc(N2CCc3c(C)c(C#N)c4nc5ccccc5n4c32)cc1 | -9 | 2 | 0 | -1 | -69 | 3.8*
O=C(CSc1nc2ncc(Cl)cc2[nH]1)c1ccc2c(c1)OCO2 | 16 | -8 | x | -1 | x | 0.85
Cc1cc(NC(=O)c2ccc3c(c2)OCO3)no1 | -17 | -6 | 0 | 0 | 85* | -1.1
COc1cccc(CC2(CO)CCCN(Cc3cn[nH]c3-c3ccccc3)C2)c1 (stereo not given) | -8 | 5 | 0 | 2 | x | 1.8
CCOc1ccc(-n2c(SCC(=O)NC(C)CC)nc3n[nH]c(C)c3c2=N)cc1 (stereo not given) | -12 | -30 | 0 | 1 | x | 3*
CCc1nnc(NS(=O)(=O)c2ccc(NC(=O)/C=C/c3ccc(OC)cc3OC)cc2)s1 | -18 | 2 | 0 | 1 | -3 | -0.04
COc1cccc(Nc2nc3ccccc3n2C(C)C)c1 | 8 | 9 | 0 | 0 | 62* | 0.18
COc1ccccc1CNC(=O)c1ccc(-c2ccccc2Cl)o1 | 20 | 7 | 0 | 0 | -59 | 0.05
O=C(Sc1cccc2cccnc12)c1ccc(F)cc1 | 98* | 9 | 2 | 1 | 30 | u
CCC(C)NC(=O)c1ccccc1NC(=O)COc1ccc(OC)cc1 (stereo not given) | 8 | x | 0 | 2 | 79* | x
CC(C)C1S/C(=N/N=C/c2ccco2)NC1=O (stereo not given) | -7 | x | 0 | 1 | -43 | 3.2*
Cc1nn(-c2ccccc2)c(Cl)c1/C=N/NC(=O)c1ccco1 | 0 | x | 0 | -1 | 50 | x
NCC12CC3CC(CC(O)(C3)C1)C2 | -1 | x | 1 | -2 | 11 | 0.19
O=C(Nc1nnc(COc2ccc(F)cc2)s1)c1cccs1 | -8 | 0 | 0 | -3 | -13 | -0.78
Cc1ccc(CCNC(=O)CCS(=O)(=O)c2ccc(Br)cc2)cc1 | -2 | -16 | 0 | 5 | x | -0.18
CN(C)c1ccc(S(=O)(=O)c2ccc(Cl)cc2)cc1 | -4 | 14 | 0 | -1 | 74* | 0.3
